Test results reported in PubChem BioAssay AID463173 (ICCB-Longwood Screening Facility, Harvard Medical School, 2010).
Screen size: about 52,000 compounds; about 4,300 (8.3%) were called active. The sample holds actives, similar compounds and a random draw of the others, so the mix is not that of the screen. Values without a mark were called inactive. Rule as the data show it: active = survival mostly below about 52% (no sharp cut-off); inactive = mostly above about 56%.

These compounds were tested on DeltatarO mutant (assay: S. aureus survival, RN4220 and DeltatarO strains – OD600, teichoic acid synthesis inhibitors, primary screen (AID 463173)). Conditions: S. aureus RN4220 wild type/DeltatarO growth, OD600, 18 h, hits give low values, screened at 18.75 µg/mL (by protocol).

Compound	survival
Nc1nnc2c(n1)[nH]c1ccccc12	81%
Cc1cn2c(=O)cc(COC(=O)COc3ccccc3C)nc2s1	76%
Cc1nn(-c2cc(N3CCOCC3)ccc2N)c(=O)c2ccccc12	76%
COc1ccc(OC(=O)c2ccc3snnc3c2)cc1	86%
COc1ccccc1CNC(=O)CCn1c(=O)c2ccccc2n(CC(=O)Nc2ccc(C)cc2C)c1=O	86%
CC1CCC(NC(=O)c2ccc3c(c2)N(Cc2ccccc2F)C(=O)c2ccccc2S3(=O)=O)CC1 (stereo not drawn)	74%
Cn1c(COc2ccccc2Br)nc2ccccc21	92%
CCc1ccccc1N(CC(=O)N1CCc2ccccc2C1)S(C)(=O)=O	96%
O=S(=O)(Nc1cccc(-c2ccc(N3CCCCC3)nn2)c1)c1cccc(F)c1	91%
COc1ccc(-c2cc(C(F)(F)F)nc(NCCc3ccccc3)n2)cc1OC	63%
O=C(CN1C(=O)C2CCCCN2c2ccc(C(=O)N3CCCC3)cc21)NCc1cccc(F)c1 (stereo not drawn)	66%
O=C(c1ccccc1)N1CCC(c2nc3c(nnn3Cc3ccccc3)c(=O)[nH]2)CC1	13% (active)
Cc1ccc(CSc2nnc(-c3ccc(O)cc3)o2)cc1	84%
CCc1nc2ccccc2n1CCCCOc1ccc(C)cc1	1% (active)
CC1N=C2c3ccccc3N=C(SCC(=O)NCCc3ccccc3)N2C1=O (stereo not drawn)	52% (active)
NC(=O)CSc1nc2c(oc3ccccc32)c(=O)n1-c1ccccc1F	59%
Cc1ccc(C(=O)Nc2c(C(=O)NC(C)(C)C)oc3ccccc23)cc1	32% (active)
O=c1c2c3c(sc2nnn1CCCCOc1ccc(Cl)cc1)CCCC3	108%
O=C(NC1=NCCS1)c1ccccc1	101%
CCCc1cnc2c(c1SCc1ccc(C(F)(F)F)cc1)c(=O)n(C)c(=O)n2C	54%

Compound	survival
CCOc1ccccc1NC(=O)Cn1ncc2c([nH]c3ccccc32)c1=O	126%
COc1ccc(-c2nc3cc(NC(=O)COc4ccc(C)c(C)c4)ccc3o2)cc1	84%
COc1ccc2c(c1)CCc1c(C(=O)Nc3c(C)nn(Cc4c(Cl)cccc4Cl)c3C)noc1-2	114%
O=C(c1cc2ccc3cccnc3c2[nH]1)N1CCN(c2cccc(C(F)(F)F)c2)CC1	0% (active)
Cc1ccc2c(C)c(C(=O)N(Cc3ccc(Cl)cc3)C3CCS(=O)(=O)C3)oc2c1 (stereo not drawn)	34% (active)
Cc1cccc(C)c1Nc1c(-c2ccccn2)nc2c(C)cccn12	51%
O=S(=O)(c1ccc(-c2csc(=Nc3ccc(OC(F)(F)Cl)cc3)n2CCCO)cc1)N1CCCC1	159%
Cc1cccc(C)c1NC(=O)CN1C(=O)c2ccccc2Sc2ncccc21	88%
COc1ccc(NC(=O)c2c(NC(=O)c3ccncc3)sc3c2CCC(C(C)(C)C)C3)cc1 (stereo not drawn)	41% (active)
COc1ccc(S(=O)(=O)Nc2cc3c(cc2NCc2ccccc2)n(C)c(=O)n3C)cc1	69%
Cc1cc(C)n2nc(NCc3ccccc3Cl)nc2n1	90%
CCOc1ccc(CCNC(=O)CSc2nc3ccccc3nc2Cc2ccc(C)cc2)cc1OCC	112%
Cc1coc2cc3oc(=O)c(CCC(=O)NCc4ccccc4Cl)c(C)c3cc12	66%
CCc1nnc2c3ccccc3nc(Nc3ccc(F)cc3C)n12	39% (active)
Cc1ccccc1NC(=O)CSc1nc2ccc(NC(=O)c3cccs3)cc2s1	91%
Cc1ccc(NC(=O)CCn2c(=O)c3cccn3c3ccccc32)cc1Cl	45% (active)
CCc1ccc2oc(-c3ccc(N)cc3)nc2c1	34% (active)
CCc1ccc(NC(=O)CSc2nc3ccccc3c(=O)n2CCNC(C)=O)cc1	87%
COc1ccc2c(c1)CCc1c(C(=O)Nc3ccc(OC)cc3OC)noc1-2	180%
COc1ccc(Cl)cc1NC(=O)c1cc2c(s1)-c1ccccc1OC2	74%

Compound	survival
C=CCn1c(SC)nc2c1c(=O)[nH]c(=O)n2C	94%
Cc1ccc(C(=O)COC(=O)c2cccc(NC(=O)c3ccc(Cl)cc3Cl)c2)cc1	61%
Cc1ccccc1NS(=O)(=O)c1ccc2c(c1)NC(=O)CCS2	64%
O=C(NCCCN1CCOCC1)C1CC(c2ccccc2O)=NO1 (stereo not drawn)	97%
Cc1ccc(C)c(N2CCN(C(=O)c3cccc(-n4c(C)nc5cccnc54)c3)CC2)c1	78%
CCSc1ncc(Cl)c(C(=O)Nc2sc(C(C)=O)c(C)c2C(=O)OC)n1	72%
Cc1cccc(C(=O)Nc2ccc(S(=O)(=O)N3CCC(c4nc5ccccc5s4)CC3)cc2)c1	40% (active)
COc1ccc(NC2SC(=O)N(c3ccccc3)C2=O)cc1 (stereo not drawn)	105%
CCOC(=O)c1cc(S(=O)(=O)N2CCN(c3cccc(OC)c3)CC2)[nH]n1	108%
CCCc1cc(=O)[nH]c(SCc2nc(-c3ccc(C)cc3)no2)n1	78%
CCOc1ccccc1OCCCn1c(-c2ccc(Cl)cc2)nc2ccccc2c1=O	42%
Cc1ccc(-n2nc(C(=O)N3CCN(c4cccc(C(F)(F)F)c4)CC3)c3c4ccccc4n(C)c3c2=O)cc1	95%
CC1=NN(c2ccccc2)C(c2ccccc2)C1 (stereo not drawn)	101%
Cc1ccc(/C=C/C(=O)Nc2ccccc2C(N)=O)o1	64%
Cc1ccc2nc(Cl)c3cc(C(=O)NCCCN4CCC(C)CC4)sc3c2c1	125%
CC(=O)N1CCCc2ccc(NS(=O)(=O)c3cccc(Cl)c3)cc21	80%
COc1ccc(-c2nc3ccccc3s2)cc1NC(=O)c1ccc(C#N)cc1F	168%
COc1ccc(NC(=O)CSc2nc(-c3ccco3)cc(C(F)(F)F)n2)cc1Cl	38% (active)
